Screens deposited in PubChem by several laboratories.
Rows were chosen to be rich in hits. Some 1.5% of all compounds tested hit in one or more screens of this group.
CRFR2-BP ag = agonists of human CRF-binding protein/CRF-R2 receptor complex | HEK293 CRF-R2/CRF-BP, calcium dye fluorescence (FLIPR); percent of saturating CRF peptide response | AID 588473 | activation, % at 13.2 µM | 350,000 compounds, 0.46% hits;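 active = activation of at least 50%, plus an integration ratio under a set limit after plate pattern correction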;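 note: plate controls were neutral control wells without compound for no effect and CRF at EC100 for full effect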
IDE cell inh = cellular human IDE inhibition. P14735. HEK cells, FAbetaB cleavage, fluorescence polarization. inhibition, % at 5.59 µM. 320,000 compounds, 0.41% hits. AID 434962;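 active = percent inhibition above the average of all tested compounds plus 3 SD, set per screening campaign, cut at about 16% in these data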;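 note: IDE supplied by intact live HEK cells; FP after avidin binding of uncleaved biotin substrate so inhibition keeps polarization high; 0% = DMSO wells and 100% = 60 µM reference IDE inhibitor Ii1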
Target sequence (P14735 whole entry, looked up): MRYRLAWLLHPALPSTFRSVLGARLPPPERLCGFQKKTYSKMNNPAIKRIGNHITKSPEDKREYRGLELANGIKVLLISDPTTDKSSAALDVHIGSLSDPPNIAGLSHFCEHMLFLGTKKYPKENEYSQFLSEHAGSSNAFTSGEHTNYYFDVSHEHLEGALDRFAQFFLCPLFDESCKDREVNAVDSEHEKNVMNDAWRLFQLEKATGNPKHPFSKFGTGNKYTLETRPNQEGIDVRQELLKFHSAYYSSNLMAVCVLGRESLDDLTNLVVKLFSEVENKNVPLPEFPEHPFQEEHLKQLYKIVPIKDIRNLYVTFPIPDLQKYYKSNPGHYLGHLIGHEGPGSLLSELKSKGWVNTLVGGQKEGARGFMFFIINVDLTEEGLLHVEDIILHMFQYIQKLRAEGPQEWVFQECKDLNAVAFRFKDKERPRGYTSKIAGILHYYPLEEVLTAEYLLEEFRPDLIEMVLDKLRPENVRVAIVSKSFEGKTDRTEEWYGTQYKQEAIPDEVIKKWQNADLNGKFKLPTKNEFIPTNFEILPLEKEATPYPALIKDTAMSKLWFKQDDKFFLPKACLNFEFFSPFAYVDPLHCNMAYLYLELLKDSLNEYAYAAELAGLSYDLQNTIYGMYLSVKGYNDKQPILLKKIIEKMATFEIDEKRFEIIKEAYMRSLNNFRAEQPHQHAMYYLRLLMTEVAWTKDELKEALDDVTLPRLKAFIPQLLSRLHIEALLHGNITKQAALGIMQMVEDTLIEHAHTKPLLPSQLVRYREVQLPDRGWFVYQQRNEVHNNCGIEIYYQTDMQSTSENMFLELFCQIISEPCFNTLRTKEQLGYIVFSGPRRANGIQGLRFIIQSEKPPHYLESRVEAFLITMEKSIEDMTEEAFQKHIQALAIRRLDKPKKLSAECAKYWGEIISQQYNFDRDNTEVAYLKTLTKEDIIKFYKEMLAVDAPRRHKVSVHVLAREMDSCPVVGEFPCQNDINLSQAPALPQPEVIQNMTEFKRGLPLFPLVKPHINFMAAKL
RTF Ca sens act = cardiac RTF calcium sensitization. P19429+P45379. activation, % at 7.2 µM. AID 493008. 340,000 compounds, 0.24% hits. IANBD-labeled TnC RTF fluorescence at EC20 calcium; 0% EC20 calcium, 100% full calcium;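 active = activation above the mean over all tested compounds plus 3 SD, cut at about 30% in these data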;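 note: rise in fluorescence read as greater calcium sensitivity of cardiac thin filaments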
IDE act = activators of human insulin-degrading enzyme in cells; HEK cells, FAbeta-B cleavage, fluorescence polarization; 0% vehicle, 100% cell-free pure enzyme wells; activation, % at 5.96 µM; 340,000 compounds, 0.073% hits; AID 493087;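 active = activation above the mean of all tested compounds plus 3 SD, set per screening campaign, cut at about 17% in these data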
Cardiac RTF inh = cardiac RTF calcium desensitization; P19429+P45379; IANBD-labeled cardiac RTF, Ca2+ fluorescence; inhibition, % at 7.15 µM; 340,000 compounds, 0.12% hits; AID 493244;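 active = inhibition above the mean inhibition of all tested compounds plus 3 SD, cut at about 17% in these data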;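 note: assay run at fixed EC70 calcium of 1.6 mM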
CRFBP-R2 block = blocks CRF-induced signaling of the CRF-BP/CRF-R2 complex. HEK293 CRF-R2/CRF-BP, CRF-induced calcium fluorescence. inhibition, % at 11.8 µM. 350,000 compounds, 0.59% hits;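 active = inhibition of the ligand-induced calcium signal above about 50% at the single tested concentration, limit read from the data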
IDE cell inh cf = cellular human IDE inhibition, confirmation. shares compounds with IDE cell inh. HEK cells, FAbetaB cleavage, fluorescence polarization. inhibition, % at 5.59 µM. 1,200 compounds, 51% hits;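 active = mean inhibition across triplicate wells above the cutoff set by the earlier primary insulin-degrading enzyme screen, cut at about 16% in these data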;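 note: 0% = DMSO wells and 100% = 60 µM reference IDE inhibitor Ii1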
HEK cytotox = HEK cell cytotoxicity, counter-screen for IDE inhibitors | 1,200 compounds, 28% hits | shares compounds with IDE cell inh | HEK293 cytotoxicity, ATP luminescence | inhibition, % at 5.59 µM; in the data active = inhibition above about 22%;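 note: 0% = vehicle wells and 100% = reference cytotoxic drug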
FP fluor counter = fluorescent artifact in IDE inhibitor FP assay. shares compounds with IDE cell inh. FP counterscreen for fluorescent artifacts, IDE probe project. IC50, µM. 30 tested, under 10 active; call rule not given here
* = called active by the depositor; i = inactive; / = no result shown.

SMILES	CRFR2-BP ag	IDE cell inh	RTF Ca sens act	IDE act	Cardiac RTF inh	CRFBP-R2 block	IDE cell inh cf	HEK cytotox	others
Cc1c(CCC(=O)NCCCn2ccnc2)c(=O)oc2cc3oc4c(c3cc12)CCCC4	-3	56*	-4	-50	1	-8	33*	22	FP fluor counter=>55
O=C(Nn1c(O)c(C=C2N=c3ccccc3=N2)sc1=S)c1ccccc1Cl	2	17*	-7	-5	1	-39	10	8
COc1cc(/C=C2\SC(=S)N(Nc3ncc(C(F)(F)F)cc3Cl)C2=O)ccc1O	115*	51*	6	-87	-21	-169	129*	7
CCSC1=NSC2=NC(=O)/C(=C\c3coc4ccccc4c3=O)C(=N)N12	185*	55*	555*	-65	i	-177	51*	6
COc1ccc(S(=O)(=O)NC(C)C(=O)NCc2ccccn2)cc1Cl (stereo unspecified)	-1	-1	5	-1	-8	17	/	/
O=C(/C=C/c1ccccc1Cl)Nc1ccc(-c2nnc3n2CCCCC3)cc1	-3	31*	11	-2	-4	17	1	9
CCOc1cc(C(c2c(C)[nH][nH]c2=O)c2c(C)[nH][nH]c2=O)ccc1OS(=O)(=O)c1ccccc1	-1	2	3	-2	-12	7	/	/
Cc1ccc(NC(=O)c2cc3ccccc3oc2=N)cc1	5	3	10	1	6	0	/	/
O=C(COC(=O)c1ccc2ncsc2c1)Nc1cc([N+](=O)[O-])ccc1Cl	-4	-2	0	3	-1	-22	/	/
C1=C(CCNc2ncnc3c2[nH]c2ccccc23)CCCC1	34	35*	-6	-35	-21	-124	13	87*
OC(CN1CCNCC1)Cn1ccc2ccccc21 (stereo unspecified)	/	18*	/	/	/	/	/	/
C=CCC1=C/C(=C\c2c(N)n3nc(CC(=O)N4CCCC4)sc3nc2=O)C=C(OC)C1=O	71*	26*	3	-116	-6	-106	26*	7
COCCNC(=O)/C(C#N)=C/c1ccc(N2CCOCC2)o1	42	16*	61*	-16	-54	-36	16	7
Cc1cc(C)c2c(=O)n(CC(=O)Nc3ccc(Cl)cc3)sc2n1	4	46*	-3	-58	4	-9	9	76*
COc1ccc(CNC(=O)CN2CCN(S(=O)(=O)c3c(C)c(C)cc(C)c3C)CC2)cc1OC	-1	-4	-1	1	-2	11	/	/
Cc1cc(CN2CCC(n3nccc3NC(=O)c3ccccc3Cl)CC2)cc(C)c1O	0	5	2	-4	-1	-8	/	/
COc1cc(N2C(=O)C=CC2=O)ccc1N1C(=O)C=CC1=O	1	/	-3	-32	7	63*	/	/
COc1ccc(C#Cc2c(-c3ccccc3)n(C)c3ccccc23)cc1	-3	7	0	-4	-11	-2	/	/
COc1ccc(/C=C/C(=O)NC(=S)Nc2ccc(S(=O)(=O)Nc3cc(C)on3)cc2)cc1	0	16*	-4	-3	-17	29	6	11
CCC(C)(C)NC(=O)C(c1ccc(OC)cc1)N(C(=O)CCC(=O)Nc1cc(C)on1)c1ccc(F)cc1 (stereo unspecified)	-1	1	-5	-1	-13	7	/	/
CN(CCc1ccccc1)C(=O)c1cccc(NC(=O)Cc2cccc(NC(=O)C3CCCN(C(=O)c4ccccc4)C3)c2)c1 (stereo unspecified)	-1	/	4	-5	-5	-10	/	/
c1ccc2c(c1)[nH]c1c(N3CCCC3)ncnc12	-4	16*	2	-12	3	11	10	49*
O=C1c2cccnc2C(=O)N1Cc1ccc(S(=O)(=O)N2CCOc3ccc(Cl)cc32)cc1	4	-3	-4	-3	4	1	/	/
CCN(CC)c1ccc(C=Nc2ccc(C)cc2)c(O)c1	-1	-4	-6	5	-8	3	/	/
CSc1cccc(N2CC(C(=O)Nc3ccccc3N3CCCC3)CC2=O)c1 (stereo unspecified)	-2	16*	0	-4	-9	-9	6	7
SMILES	CRFR2-BP ag	IDE cell inh	RTF Ca sens act	IDE act	Cardiac RTF inh	CRFBP-R2 block	IDE cell inh cf	HEK cytotox	others
CCC(C)NC(=O)C(=O)NCC1CCCN1CC (stereo unspecified)	0	7	-2	0	-8	8	/	/
CC(NC(=O)c1ccccc1)C(=O)N/N=C/c1ccco1 (stereo unspecified)	1	4	-3	-3	-11	4	/	/
COC(=O)Cn1c(=NC(=O)c2cc(OC)cc(OC)c2)sc2cc(OC)ccc21	-1	16*	2	-11	-10	-11	6	13
C[C@H]1CN([C@@H](C)CO)S(=O)(=O)c2ccc(Br)cc2O[C@H]1CN(C)S(=O)(=O)c1ccccc1	-1	/	/	/	/	-13	/	/
C=CCSC1=N/C(=C\c2ccc3c(c2)OCO3)C(=O)S1	1	7	7	10	-1	-2	/	/
CCOc1ccc(NC(=O)Cn2sc3nc(C)cc(C)c3c2=O)cc1	0	40*	0	-52	-1	-3	11	79*
Cc1ccccc1N1C(=O)c2cccc3c(N(C)CCO)ccc(c23)C1=O	159*	47*	179*	-49	-153	-152	68*	11
O=C(Nc1ccc(OCC(F)(F)C(F)F)c(C(F)(F)F)c1)c1ccccc1	1	2	-14	2	-5	1	/	/
CC(=O)c1cccc(OCC(=O)N(Cc2ccco2)c2c(N)n(Cc3ccccc3)c(=O)[nH]c2=O)c1	-1	2	4	-2	-8	0	/	/
CCCC(=O)N1CCN(c2nc3ccc(CC)cc3s2)CC1	0	19*	1	-10	3	-11	10	21
COc1ccc(C2C(C#N)=C(N)OC(C(C)(C)C)=C2C#N)cc1OC (stereo unspecified)	0	-3	2	-3	6	4	/	/
Cc1cc(C)n(CC(O)Cn2ccc3ccccc32)n1 (stereo unspecified)	2	8	-1	2	-13	9	/	/
CCN(CC)S(=O)(=O)c1ccc(N2CCCCC2)c(NC(=O)/C(C#N)=C/c2ccc(OC)cc2)c1	2	4	2	3	1	14	/	/
Cc1ccccc1-c1nnn(CC(=O)Nc2ccc3c(c2)OCO3)n1	-2	-7	1	3	-7	20	/	/
CN1CCC/C1=C/C=C1\SC(=S)NC1=O	149*	76*	471*	-72	i	-132	69*	7
COc1ccc(N=C2NC(=O)/C(=C/c3ccc(O)c(OC)c3)S2)cc1	4	25*	3	-24	-6	-10	32*	12
